Laboratory results: ChEMBL document CHEMBL1961873, “Compounds: GSK PKIS; Assays: Nanosyn kinase panel” (2012)

Tests used:
[1] = biological target: RAC-alpha serine/threonine-protein kinase (Homo sapiens) (UniProt P31749); conditions: at 0.1 µM
[2] = biological target: RAC-alpha serine/threonine-protein kinase (Homo sapiens) (UniProt P31749); conditions: at 1 µM
[3] = biological target: RAC-beta serine/threonine-protein kinase (Homo sapiens) (UniProt P31751); conditions: at 0.1 µM
[4] = biological target: RAC-beta serine/threonine-protein kinase (Homo sapiens) (UniProt P31751); conditions: at 1 µM
[5] = biological target: RAC-gamma serine/threonine-protein kinase (Homo sapiens) (UniProt Q9Y243); conditions: at 0.1 µM
Sequence of RAC-gamma serine/threonine-protein kinase (Homo sapiens) (Q9Y243 whole entry): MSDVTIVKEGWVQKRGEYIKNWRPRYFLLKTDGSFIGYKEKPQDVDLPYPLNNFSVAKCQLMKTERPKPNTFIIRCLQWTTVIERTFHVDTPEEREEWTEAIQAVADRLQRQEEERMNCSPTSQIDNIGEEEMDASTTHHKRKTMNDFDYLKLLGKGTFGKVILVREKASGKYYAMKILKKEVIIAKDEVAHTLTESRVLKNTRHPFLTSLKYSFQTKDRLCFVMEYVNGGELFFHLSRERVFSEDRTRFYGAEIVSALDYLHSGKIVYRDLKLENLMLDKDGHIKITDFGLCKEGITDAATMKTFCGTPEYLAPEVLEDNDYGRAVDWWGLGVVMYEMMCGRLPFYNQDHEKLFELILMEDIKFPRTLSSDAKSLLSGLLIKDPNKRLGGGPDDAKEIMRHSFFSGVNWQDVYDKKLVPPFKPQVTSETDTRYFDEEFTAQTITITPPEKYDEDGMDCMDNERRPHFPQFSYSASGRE

[6] = biological target: RAC-gamma serine/threonine-protein kinase (Homo sapiens) (UniProt Q9Y243); conditions: at 1 µM
[7] = biological target: G protein-coupled receptor kinase 6 (Homo sapiens) (UniProt P43250); conditions: at 0.1 µM
Sequence of G protein-coupled receptor kinase 6 (Homo sapiens) (P43250 whole entry, looked up): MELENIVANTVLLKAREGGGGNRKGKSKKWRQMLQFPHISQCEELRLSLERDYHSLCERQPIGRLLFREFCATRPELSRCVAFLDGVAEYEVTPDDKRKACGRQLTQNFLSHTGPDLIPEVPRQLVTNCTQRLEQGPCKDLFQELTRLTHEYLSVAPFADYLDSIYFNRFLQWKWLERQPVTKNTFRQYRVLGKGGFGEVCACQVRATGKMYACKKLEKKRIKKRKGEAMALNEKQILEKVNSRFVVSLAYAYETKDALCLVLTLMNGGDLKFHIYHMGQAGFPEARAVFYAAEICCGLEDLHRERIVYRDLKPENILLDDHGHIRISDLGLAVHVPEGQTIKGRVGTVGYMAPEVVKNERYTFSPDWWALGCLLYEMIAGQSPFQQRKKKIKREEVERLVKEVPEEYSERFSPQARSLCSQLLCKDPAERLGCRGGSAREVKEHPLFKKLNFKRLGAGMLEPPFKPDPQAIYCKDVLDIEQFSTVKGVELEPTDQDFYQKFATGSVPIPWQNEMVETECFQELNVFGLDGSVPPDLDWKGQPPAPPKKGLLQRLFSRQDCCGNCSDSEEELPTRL

[8] = biological target: G protein-coupled receptor kinase 6 (Homo sapiens) (UniProt P43250); conditions: at 1 µM
[9] = biological target: T1, Rhodopsin kinase GRK7 (Homo sapiens) (UniProt Q8WTQ7); conditions: at 0.1 µM
T1 sequence (whole entry): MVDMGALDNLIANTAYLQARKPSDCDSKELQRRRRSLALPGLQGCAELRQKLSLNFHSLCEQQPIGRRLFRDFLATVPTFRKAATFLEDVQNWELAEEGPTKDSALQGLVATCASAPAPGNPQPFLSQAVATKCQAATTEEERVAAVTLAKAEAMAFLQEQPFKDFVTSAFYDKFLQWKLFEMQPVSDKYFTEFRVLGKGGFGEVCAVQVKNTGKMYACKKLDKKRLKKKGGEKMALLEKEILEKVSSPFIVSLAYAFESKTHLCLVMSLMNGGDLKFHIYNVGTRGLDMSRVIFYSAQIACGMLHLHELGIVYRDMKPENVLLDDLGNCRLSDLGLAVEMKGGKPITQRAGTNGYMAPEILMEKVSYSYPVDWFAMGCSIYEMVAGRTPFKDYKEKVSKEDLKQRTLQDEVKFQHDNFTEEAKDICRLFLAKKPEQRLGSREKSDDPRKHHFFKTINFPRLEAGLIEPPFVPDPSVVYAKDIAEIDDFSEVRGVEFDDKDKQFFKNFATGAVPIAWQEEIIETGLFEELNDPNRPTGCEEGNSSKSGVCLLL

[10] = biological target: T1, Rhodopsin kinase GRK7 (Homo sapiens); conditions: at 1 µM

Sequence of RAC-beta serine/threonine-protein kinase (Homo sapiens) (P31751 whole entry): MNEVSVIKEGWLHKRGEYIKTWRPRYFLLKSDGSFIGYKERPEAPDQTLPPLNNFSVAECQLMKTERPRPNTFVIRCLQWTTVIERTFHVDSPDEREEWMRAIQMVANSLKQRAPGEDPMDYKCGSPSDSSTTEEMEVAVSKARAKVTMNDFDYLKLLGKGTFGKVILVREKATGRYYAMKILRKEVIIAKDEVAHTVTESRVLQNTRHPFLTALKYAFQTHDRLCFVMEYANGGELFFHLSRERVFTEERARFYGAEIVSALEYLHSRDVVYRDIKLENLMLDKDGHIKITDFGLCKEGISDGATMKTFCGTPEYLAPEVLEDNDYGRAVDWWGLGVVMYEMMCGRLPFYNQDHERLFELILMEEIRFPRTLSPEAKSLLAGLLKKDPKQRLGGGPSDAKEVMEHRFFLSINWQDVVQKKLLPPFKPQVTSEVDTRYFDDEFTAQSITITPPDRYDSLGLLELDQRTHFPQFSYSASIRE
Sequence of RAC-alpha serine/threonine-protein kinase (Homo sapiens) (P31749 whole entry): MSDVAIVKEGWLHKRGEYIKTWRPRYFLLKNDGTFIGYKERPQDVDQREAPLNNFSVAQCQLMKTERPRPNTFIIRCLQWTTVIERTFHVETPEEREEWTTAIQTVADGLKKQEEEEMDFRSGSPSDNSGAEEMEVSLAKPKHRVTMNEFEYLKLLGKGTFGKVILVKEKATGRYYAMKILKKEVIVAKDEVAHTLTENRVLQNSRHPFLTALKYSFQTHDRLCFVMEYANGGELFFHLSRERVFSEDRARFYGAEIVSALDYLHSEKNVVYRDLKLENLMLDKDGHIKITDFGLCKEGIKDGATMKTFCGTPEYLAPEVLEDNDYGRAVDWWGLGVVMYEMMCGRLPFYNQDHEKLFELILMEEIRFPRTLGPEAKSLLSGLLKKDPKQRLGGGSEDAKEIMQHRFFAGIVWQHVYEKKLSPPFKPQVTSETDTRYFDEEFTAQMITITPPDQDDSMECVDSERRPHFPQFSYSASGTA

Row | SMILES | inhibition [1] [%] | inhibition [2] [%] | inhibition [3] [%] | inhibition [4] [%] | inhibition [5] [%] | inhibition [6] [%] | inhibition [7] [%] | inhibition [8] [%] | inhibition [9] [%] | inhibition [10] [%]
1 | COc1ccccc1-c1cc(/C=C2\C(=O)Nc3ncc(Br)cc32)cc(Br)c1O | 0.67 | 0.15 | 1.96 | 2.36 | 1.93 | 0.61 | 5.35 | 30.3 | 28.7 | 57.2
2 | O=C1Nc2ccccc2/C1=C1\CCc2cc(O)ccc21 | 1.29 | 1.37 | 1.86 | 4.03 | 3.35 | 1.29 | 2.32 | 15 | 3.45 | 11.4
3 | NS(=O)(=O)c1ccc(N/N=C2\C(=O)Nc3ccc(C(=O)NCc4ccncc4)cc32)cc1 | 1.33 | 1.28 | 2.42 | 1.92 | 1.54 | 1.99 | 5.6 | 21.9 | 2.04 | 6.72
4 | COC(=O)Nc1nc2cc(Oc3ccc(NC(=O)Nc4ccccc4)cc3)ccc2[nH]1 | 0.35 | 0.28 | 1.44 | 1.16 | 2.24 | 0.78 | 3.76 | 10.8 | 4.75 | 15.2
5 | Cc1ccc(-c2cc3c(NC(=O)C4CC4)ncnc3o2)cc1 | 0.96 | 1.39 | 1.6 | 1.7 | 3.51 | 2.62 | 3.77 | -1.16 | 4 | 1.88
6 | O=C(Nc1n[nH]c2nnc(-c3cccnc3)cc12)C1CC1 | -0.73 | -0.67 | -0.56 | 0.1 | -0.57 | 5.03 | 3.53 | 0.48 | 2.31 | -1.4
7 | NS(=O)(=O)c1cccc(N/C=C2\C(=O)Nc3ccccc32)c1 | 0.57 | 0.97 | 1.32 | 1.98 | 1.37 | 0.33 | 3.98 | 11.5 | 2.36 | 9.13
8 | OCCCNc1nccc(-c2c(-c3ccc(F)cc3)nn3cc(C(F)(F)F)ccc23)n1 | 0.44 | 0.71 | 1.9 | 0.18 | 0.6 | 0 | 1.18 | -2.71 | -0.28 | -8.21
9 | COc1c(C(N)=O)cc(-c2ccc(Cl)cc2)cc1-c1ccc(S(N)(=O)=O)cc1 | 1.15 | 2.28 | 2.77 | 1.74 | 1.8 | 3.15 | 4.42 | 7.23 | 10.6 | 2.21
10 | Cc1nnc(-c2cccc(-c3ccc(C(=O)NCC4CC4)cc3)c2)o1 | 0.55 | 1.35 | 2.63 | 1.84 | 1.35 | 1.48 | 3.35 | 10.4 | 6.78 | 6.04
11 | CS(=O)(=O)CCNCc1ccoc1-c1ccc2ncnc(Nc3ccc(OCc4ccccc4)cc3)c2c1 | -0.19 | 0.18 | -0.24 | 0.41 | -0.09 | 2.03 | 0.69 | 1.77 | 4.11 | -0.84
12 | CN1CCC(n2cnc(-c3ccc(F)cc3)c2-c2ccnc(NCCO)n2)CC1 | 0.7 | 1.07 | 1.3 | 1.3 | 1.33 | 2.14 | 4.71 | 6.12 | 4.41 | 7.73
13 | COc1ccc(-c2nn3ncccc3c2-c2ccnc(Nc3ccc(F)c(F)c3)n2)cc1 | 0.52 | 2.13 | 1.56 | 1.42 | 1.4 | 2.01 | 7.85 | 10.1 | 6.45 | 7.95
14 | COc1cc(N2CCN(C(C)C)CC2)ccc1Nc1nc(Nc2cccc(F)c2C(=O)O)c2cc[nH]c2n1 | 0.12 | 0.67 | 1.27 | 1.08 | 0.73 | 2.08 | 6.59 | 10.8 | 3.79 | 5.95
15 | NC(=O)c1ccc2c(-c3ccnc(NCCCO)n3)c(-c3ccc(F)cc3)nn2c1 | 0.79 | -0.47 | 1.62 | 1.08 | 1.04 | 2.17 | 0.86 | 2.38 | 1.93 | 4.08
